Data published in PubChem BioAssay (Tox21).
Several values for one entry are separate records, joined by “and”; a condition that tells them apart may be missing. Equal values may be shown once. Unmarked numbers belong to inactive results. Records with an inconclusive call do not appear. Entries that show only a call come without a potency. Activity calls are given as the source filed them. Unless noted, calls follow the shape of the dose curve; as a rule, active = well fitted curve in the direction sought with a large enough effect in the repeat runs; inconclusive = weak or mixed curves; inactive = no such curve, though single readings can be large; an effect the other way counts as inactive or inconclusive.

Assays:
[1] = A CellTox Green Cytotoxicity Assay to monitor cytotoxicity in HepG2 cells - 8 hour (AID 1224890); also: nearly all actives have a fitted effect of over 45% in size; also: potency is read from the fitted curve at half-maximal effect
Method in brief: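 First, HepG2 cells (600/well) mixed with reagent were plated; second, after 5 h at 37 C they received compounds via pintool; third, fluorescence was measured at 0 h through 40 h at 8 h intervals.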

[2] = qHTS assay to identify small molecule antagonists of the estrogen receptor alpha (ER-alpha) signaling pathway using the BG1 cell line in the presence of 0.1 nM 17-beta-estradiol - cell viability counter screen (AID 1259241); also: nearly all actives have a fitted effect of over 40% in size; also: potency is read from the fitted curve at half-maximal effect
Method in brief: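 Cytotoxicity counter-screen: live-cell protease activity measured by fluorescence (30 min reagent step) in the same wells. Cells were VM7Luc4E2 with endogenous ER-alpha and ERE-driven luciferase, treated 22 hr at 37C alongside 0.1 nM 17beta-estradiol final.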

[3] = qHTS assay to identify small molecule antagonists of the androgen receptor (AR) signaling pathway using the MDA cell line in the presence of 0.5 nM R1881 - cell viability counter screen (AID 1259242); also: nearly all actives have a fitted effect of over 45% in size; also: potency is read from the fitted curve at half-maximal effect
Method in brief: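 qHTS format. MDA-kb2 (MMTV-luc, AR/GR responsive) + cpd + 0.5 nM R1881 final, 16 hr 37C/0% CO2 → CellTiter-Fluor 30 min → fluorescence intensity.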

[4] = qHTS assay to identify small molecule phospholipidosis (PLD) inducers (AID 1259344; active = well fitted curve in the direction sought with a large enough effect; an effect the other way counts as inactive or inconclusive)
Method in brief: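 Read-out is LipidTOX Red fluorescence (ex 595/em 615) imaged in HepG2 cells after 24 h compound exposure at 37 C, with Hoechst nuclear counterstain (ex 352/em 461) allowing per-cell normalisation.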

[5] = qHTS assay to identify small molecule HDAC inhibitors (AID 1259364); also: potency is read from the fitted curve at half-maximal effect;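 also: wild-type HCT-116 cells with endogenous class I/II HDAC activity; nearly all actives have a fitted effect of over 45% in size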
Method in brief: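 Quantitative high-throughput format: overnight-seeded HCT-116 cells got compounds for 2 hr at 37C; HDAC-Glo I/II reagent added, 30 min RT, luminescence measured.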

[6] = qHTS assay to identify small molecule HDAC inhibitors - cell viability counter screen (AID 1259365); also: series mostly up to about 92 µM; nearly all actives have a fitted effect of over 50% in size
Method in brief: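 CellTiter-Glo luminescence (30 min, room temperature) reported viability after a 2 h compound exposure at 37 C. Cells: wild-type HCT-116, 1,500 per well, seeded the night before.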

[7] = qHTS assay to identify small molecule agonists of the sonic hedgehog signaling (Shh) pathway - cell viability counter screen (AID 1259366); also: nearly all actives have a fitted effect of over 50% in size; also: potency is read from the fitted curve at half-maximal effect
Method in brief: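 Cytotoxicity counter screen: CellTiter-Fluor reagent added after 23 h compound exposure, then 1 h at 37C and fluorescence read. Cells were 3T3 Gli1-Luc, seeded 2,000 per well and dosed 4 h post-plating.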

[8] = qHTS assay to identify small molecule antagonists of the sonic hedgehog signaling (Shh) pathway - cell viability counter screen (AID 1259367); also: nearly all actives have a fitted effect of over 55% in size; also: potency is read from the fitted curve at half-maximal effect
Method in brief: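 Fluorescence read-out (CellTiter-Fluor, 1 hr at 37C) taken after 23 hr compound treatment of 3T3 Gli1-Luc cells stimulated with conditioned medium. Cells were seeded at 2,000 per well and pre-incubated 4 hr.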

[9] = biological target: Estrogen receptor (Homo sapiens) (UniProt P03372); test: qHTS assay to identify small molecule antagonists of the estrogen receptor alpha (ER-alpha) signaling pathway using the BG1 cell line in the presence of 0.1 nM 17-beta-estradiol (AID 1259244); also: nearly all actives have a fitted effect of over 50% in size; also: potency is read from the fitted curve at half-maximal effect
Method in brief: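 Reporter is a stably transfected luciferase under four estrogen responsive elements in VM7Luc4E2 cells expressing native full-length ER-alpha; inhibition of 0.1 nM (final) 17beta-estradiol-driven signal over 22 h is read by luminescence.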

Chain of Estrogen receptor (Homo sapiens) (P03372 whole entry, looked up): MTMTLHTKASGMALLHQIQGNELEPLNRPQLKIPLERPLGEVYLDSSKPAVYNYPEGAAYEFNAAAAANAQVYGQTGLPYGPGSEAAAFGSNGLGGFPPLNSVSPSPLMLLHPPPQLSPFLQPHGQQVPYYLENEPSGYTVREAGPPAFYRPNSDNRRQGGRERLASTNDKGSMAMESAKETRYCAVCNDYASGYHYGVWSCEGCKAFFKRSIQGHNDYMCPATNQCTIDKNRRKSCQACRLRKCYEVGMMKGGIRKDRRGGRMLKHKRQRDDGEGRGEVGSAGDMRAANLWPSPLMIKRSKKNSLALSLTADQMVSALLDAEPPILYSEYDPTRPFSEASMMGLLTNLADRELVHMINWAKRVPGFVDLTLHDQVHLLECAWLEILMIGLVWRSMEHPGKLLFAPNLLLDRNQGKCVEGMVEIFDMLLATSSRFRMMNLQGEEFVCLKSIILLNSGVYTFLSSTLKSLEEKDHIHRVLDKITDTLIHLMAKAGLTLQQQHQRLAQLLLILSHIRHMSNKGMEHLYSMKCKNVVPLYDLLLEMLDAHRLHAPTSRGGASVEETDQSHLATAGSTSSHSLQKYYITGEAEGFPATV

| SMILES | Potency [1] | Potency [2] | Potency [3] | Potency [4] | Potency [5] | Potency [6] | Potency [7] | Potency [8] | Potency [9] | PLD induction [4] |
| --- | --- | --- | --- | --- | --- | --- | --- | --- | --- | --- |
| CCOC(=O)c1ccc(C#Cc2ccc3c(c2)C(C)(C)CCS3)nc1 | inactive | inactive | inactive | inactive | inactive | inactive | inactive | inactive |  |  |
| CCOC(=O)C1=C(C)NC(C)=C(C(=O)OC)C1c1cccc(Cl)c1Cl (stereo not drawn) | inactive | inactive | inactive |  |  | inactive | inactive | inactive | inactive |  |
| CCC1CO1 (stereo not drawn) | inactive | inactive | inactive |  | inactive | inactive | inactive | inactive |  |  |
| CC=C(Cl)Cl | inactive | inactive | inactive |  |  | inactive | inactive | inactive | inactive |  |
| CCCCCC[C@@H](O)C/C=C\CCCCCCCC(=O)O | inactive | inactive | inactive | inactive | inactive | inactive | inactive | inactive |  |  |
| O=C1CCCCCCCCCCOCCCCO1 | inactive | inactive | inactive |  | inactive | inactive | inactive | inactive |  |  |
| CCCCCCCCCCCCCCN(CCO)CCO | 54.9 µM (active) | inactive | 48.6 µM (active) |  | inactive | inactive | 61.1 µM (active) | inactive |  |  |
| Brc1cc(Br)c(Oc2cc(Br)c(Br)cc2Br)cc1Br | inactive | inactive | inactive |  | inactive | inactive | inactive | inactive |  |  |
| CC(=O)OCC[N+](C)(C)C | inactive | inactive | inactive | inactive | inactive |  | inactive | inactive |  |  |
| C[C@@]12CCC[C@H]1[C@@H]1CC[C@H]3C[C@@H](O)CC[C@]3(C)[C@H]1CC2 | inactive | inactive | inactive |  | inactive | inactive | inactive | inactive |  | 17.2% [at 7.66 µM] |
| O=C(O)c1ccc(OCCCOc2ccc(C(=O)O)cc2)cc1 | inactive | inactive | inactive |  | inactive | inactive | inactive | inactive |  |  |
| CC(=O)NC1(c2cccc(F)c2)CCN(CC[C@@]2(c3ccc(Cl)c(Cl)c3)CN(c3ccccc3)C(=O)CO2)CC1 | inactive | inactive | inactive |  | inactive | inactive | 24.4 µM (active) |  |  |  |
| N#[N+]c1ccc2c(S(=O)(=O)[O-])cccc2c1O | inactive | inactive | inactive |  |  | inactive |  | inactive | inactive |  |
| Oc1c(I)cc(I)c2cccnc12 | inactive | inactive | inactive | inactive | inactive |  | inactive | inactive |  |  |
| CCCCCCCCN | inactive | inactive | inactive |  | inactive | inactive | inactive | inactive |  |  |
| CCC(OCCCOC)OC(C)=O (stereo not drawn) | inactive | inactive | inactive |  | inactive | inactive | inactive | inactive |  |  |
| COc1ccccc1N1CCN(CC(O)COc2cccc3ccccc23)CC1 (stereo not drawn) | inactive | inactive | inactive | inactive |  |  |  | inactive |  |  |
| c1csc(SSc2cccs2)c1 | inactive | inactive | inactive |  | inactive | inactive | 43.3 µM (active) | 43.3 µM (active) |  |  |

| SMILES | Potency [1] | Potency [2] | Potency [3] | Potency [4] | Potency [5] | Potency [6] | Potency [7] | Potency [8] | Potency [9] | PLD induction [4] |
| --- | --- | --- | --- | --- | --- | --- | --- | --- | --- | --- |
| Cc1cccc(O)c1N | inactive | 61.8 µM (active) | inactive |  | inactive | inactive |  | 61.8 µM (active) |  |  |
| CCCCCCCCC(CCCCCC)C(=O)O (stereo not drawn) | inactive | inactive | inactive |  | inactive | inactive | inactive | inactive |  |  |
| CC1(C)[C@@H](OC(=O)CCC(=O)O)CC[C@]2(C)[C@H]3C(=O)C=C4[C@@H]5C[C@@](C)(C(=O)O)CC[C@]5(C)CC[C@@]4(C)[C@]3(C)CC[C@@H]12 | inactive | inactive | inactive | inactive | inactive | inactive | inactive | inactive |  |  |
| OCCN1CCN(CCCN2c3ccccc3Sc3ccc(Cl)cc32)CC1 | 23.9 µM (active) | inactive | inactive |  |  | inactive | 13.3 µM (active) | 13.3 µM (active) | inactive |  |
| N#CCCN(CCO)CCO | inactive | inactive | inactive |  |  | inactive | inactive | inactive | inactive |  |
| CC(C)C[C@H](NC(=O)[C@H](CCc1ccccc1)NC(=O)CN1CCOCC1)C(=O)N[C@@H](Cc1ccccc1)C(=O)N[C@@H](CC(C)C)C(=O)[C@@]1(C)CO1 | inactive | inactive | 16.8 µM (active) |  |  |  | inactive | inactive | 0.168 µM (active) |  |
| COc1ccc(OC(=O)N(CC(=O)O)Cc2ccc(OCCc3nc(-c4ccccc4)oc3C)cc2)cc1 | inactive | inactive | inactive |  | inactive | inactive | inactive | inactive |  |  |
| CC(CO)CO | inactive | inactive | inactive |  |  |  | inactive | inactive | inactive |  |
| COc1cc(N)c(Cl)cc1C(=O)NC1CCN(CCCOc2ccc(F)cc2)CC1OC (stereo not drawn) | inactive | inactive | inactive |  | inactive | inactive |  | inactive |  |  |
| CCOC(=O)c1ccc(OCCN2C[C@H](O)[C@@H](O)[C@H](O)[C@H]2CO)cc1 | inactive | inactive | inactive |  |  | inactive | inactive | inactive | inactive |  |
| Oc1cccc(Nc2ccccc2)c1 | inactive | inactive | inactive |  |  |  |  | inactive | inactive |  |
| CC1(CN2CCC(n3c(=O)[nH]c4ccccc43)CC2)OCc2ccccc2-n2cccc21 (stereo not drawn) | inactive | inactive | inactive |  |  | inactive | inactive | inactive | 29.8 µM (active) |  |
| O=C1C(=O)c2ccccc2C(O)=C1C1CCC(c2ccc(Cl)cc2)CC1 (stereo not drawn) | inactive | 26.6 µM (active) | 23.7 µM (active) |  |  | inactive | inactive | inactive | 26.6 µM (active) |  |
| CC(C)C=O | inactive | inactive | inactive |  | inactive | inactive | inactive | inactive |  |  |
| O=C(O)c1cccc(-c2noc(-c3ccccc3F)n2)c1 | inactive | inactive | inactive | inactive |  |  | inactive | inactive |  |  |
| C=CC(=O)OCC1CC2CC1C1CCC(COC(=O)C=C)C21 (stereo not drawn) | inactive | inactive | inactive |  | inactive | inactive |  |  |  |  |
| O=c1c(O)c(-c2ccc(O)cc2)oc2cc(O)cc(O)c12 | inactive | inactive | inactive |  | 21.6 µM (active) and 16.4 µM (active) | inactive | inactive | 48.4 µM (active) |  |  |
| O=C(Nc1cccc2c(=O)cc(-c3nn[nH]n3)oc12)c1ccc(OCCCCc2ccccc2)cc1 | 21.3 µM (active) | inactive | inactive | inactive | inactive |  | inactive | inactive |  |  |
